Results published in paper PMC7862700, “An all-to-all approach to the identification of sequence-specific readers for epigenetic DNA modifications on cytosine”.

Assays:
Assay in all cases: DAPPL (digital affinity profiling via proximity ligation, sequencing); 10 mM Tris-HCl pH 7.5, 50 mM NaCl, 1 mM DTT, 4% glycerol, room temperature, 30 min; GST-TFs on glutathione beads, 16-mer random dsDNA library, 0.1% formaldehyde crosslink after washing; high values mean tight binding
Conditions in all cases: protein: recombinant; tags: N-terminal GST; dsDNA, one strand shown
[1] = biological target: T1, FLI1 (Homo sapiens, UniProt Q01543 1-452)
T1 sequence: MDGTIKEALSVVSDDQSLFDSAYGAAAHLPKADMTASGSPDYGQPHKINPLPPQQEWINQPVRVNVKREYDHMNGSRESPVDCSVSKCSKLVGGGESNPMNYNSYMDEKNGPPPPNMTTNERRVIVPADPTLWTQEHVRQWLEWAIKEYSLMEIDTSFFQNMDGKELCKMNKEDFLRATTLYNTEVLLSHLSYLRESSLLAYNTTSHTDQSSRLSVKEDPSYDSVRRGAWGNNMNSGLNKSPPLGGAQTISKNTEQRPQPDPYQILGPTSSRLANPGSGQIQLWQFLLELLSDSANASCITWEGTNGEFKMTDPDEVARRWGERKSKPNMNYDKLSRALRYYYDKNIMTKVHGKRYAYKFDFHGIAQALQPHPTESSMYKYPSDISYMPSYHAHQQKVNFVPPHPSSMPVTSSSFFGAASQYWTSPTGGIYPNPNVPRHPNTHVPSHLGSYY
How it was run: (§1)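 Each value of binding signal is a hexamer's read frequency for a factor divided by the same hexamer's frequency in the tag-only sample. Barcoded, bead-captured GST fusions of human transcription factors made in yeast were pooled with that sample and incubated with 200 nmole of a random double-stranded 16-mer DNA library in Tris/NaCl/DTT/glycerol buffer at room temperature for 30 min. Washing, 0.1% formaldehyde crosslinking, proximity ligation, PCR and Illumina NextSeq500 sequencing followed.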

[2] = biological target: T2, ELK1 (Homo sapiens, UniProt P19419 1-428)
T2 sequence: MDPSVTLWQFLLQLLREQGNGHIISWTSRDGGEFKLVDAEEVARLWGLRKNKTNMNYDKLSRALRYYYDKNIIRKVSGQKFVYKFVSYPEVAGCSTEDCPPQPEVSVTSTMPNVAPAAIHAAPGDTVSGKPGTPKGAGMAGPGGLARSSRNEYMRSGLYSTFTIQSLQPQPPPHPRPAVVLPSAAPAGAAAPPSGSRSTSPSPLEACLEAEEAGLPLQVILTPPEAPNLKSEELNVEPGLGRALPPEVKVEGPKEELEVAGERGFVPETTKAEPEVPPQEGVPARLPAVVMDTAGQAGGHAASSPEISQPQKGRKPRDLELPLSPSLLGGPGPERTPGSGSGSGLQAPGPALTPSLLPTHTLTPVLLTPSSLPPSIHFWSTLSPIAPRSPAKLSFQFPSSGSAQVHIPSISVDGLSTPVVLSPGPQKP
How it was run: as §1

[3] = biological target: T3, GABPA (Homo sapiens, UniProt Q06546 1-454)
T3 sequence: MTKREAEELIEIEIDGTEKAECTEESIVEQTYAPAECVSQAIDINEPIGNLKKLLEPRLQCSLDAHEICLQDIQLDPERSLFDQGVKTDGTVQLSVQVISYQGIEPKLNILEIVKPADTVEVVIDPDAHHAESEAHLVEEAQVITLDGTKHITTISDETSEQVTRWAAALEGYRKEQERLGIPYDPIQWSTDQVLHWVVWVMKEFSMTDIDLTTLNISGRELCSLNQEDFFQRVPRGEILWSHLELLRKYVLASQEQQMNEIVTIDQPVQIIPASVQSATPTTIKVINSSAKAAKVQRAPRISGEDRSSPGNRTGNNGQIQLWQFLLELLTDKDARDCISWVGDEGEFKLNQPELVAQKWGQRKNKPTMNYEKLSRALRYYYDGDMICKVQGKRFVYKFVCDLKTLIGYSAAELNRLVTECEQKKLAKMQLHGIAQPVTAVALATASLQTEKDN
How it was run: as §1

[4] = biological target: T4, ERG (Homo sapiens, UniProt P11308 1-479)
T4 sequence: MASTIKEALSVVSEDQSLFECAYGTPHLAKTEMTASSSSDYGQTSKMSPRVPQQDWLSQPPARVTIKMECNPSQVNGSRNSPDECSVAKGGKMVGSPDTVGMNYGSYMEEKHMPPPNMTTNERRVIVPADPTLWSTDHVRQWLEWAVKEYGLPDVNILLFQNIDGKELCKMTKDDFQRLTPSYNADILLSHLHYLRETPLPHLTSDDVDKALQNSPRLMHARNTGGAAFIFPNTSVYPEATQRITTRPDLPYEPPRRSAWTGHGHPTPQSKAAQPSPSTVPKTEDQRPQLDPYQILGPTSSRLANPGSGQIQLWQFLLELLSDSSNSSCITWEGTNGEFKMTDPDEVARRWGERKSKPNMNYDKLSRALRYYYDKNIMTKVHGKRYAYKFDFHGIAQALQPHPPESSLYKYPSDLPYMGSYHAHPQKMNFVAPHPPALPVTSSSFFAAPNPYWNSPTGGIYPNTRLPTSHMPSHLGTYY
How it was run: as §1

[5] = biological target: ELF1 (Homo sapiens, UniProt P32519 1-619)
How it was run: as §1

[6] = biological target: T5, EHF (Homo sapiens, UniProt Q9NZC4 1-300)
T5 sequence: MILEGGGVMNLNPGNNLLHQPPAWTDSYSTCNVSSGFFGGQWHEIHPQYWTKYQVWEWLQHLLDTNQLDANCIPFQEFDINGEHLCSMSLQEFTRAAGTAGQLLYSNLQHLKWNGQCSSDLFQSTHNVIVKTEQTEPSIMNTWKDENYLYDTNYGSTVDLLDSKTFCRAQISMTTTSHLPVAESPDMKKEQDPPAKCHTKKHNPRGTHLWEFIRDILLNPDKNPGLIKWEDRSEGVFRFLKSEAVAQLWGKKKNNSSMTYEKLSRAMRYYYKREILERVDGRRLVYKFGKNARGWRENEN
How it was run: as §1

[7] = biological target: SPI1 (Homo sapiens, UniProt P17947 1-270)
How it was run: as §1

[8] = biological target: SPIB (Homo sapiens, UniProt Q01892 1-262)
How it was run: as §1

[9] = biological target: T6, ELK3 (Homo sapiens, UniProt P41970 1-407)
T6 sequence: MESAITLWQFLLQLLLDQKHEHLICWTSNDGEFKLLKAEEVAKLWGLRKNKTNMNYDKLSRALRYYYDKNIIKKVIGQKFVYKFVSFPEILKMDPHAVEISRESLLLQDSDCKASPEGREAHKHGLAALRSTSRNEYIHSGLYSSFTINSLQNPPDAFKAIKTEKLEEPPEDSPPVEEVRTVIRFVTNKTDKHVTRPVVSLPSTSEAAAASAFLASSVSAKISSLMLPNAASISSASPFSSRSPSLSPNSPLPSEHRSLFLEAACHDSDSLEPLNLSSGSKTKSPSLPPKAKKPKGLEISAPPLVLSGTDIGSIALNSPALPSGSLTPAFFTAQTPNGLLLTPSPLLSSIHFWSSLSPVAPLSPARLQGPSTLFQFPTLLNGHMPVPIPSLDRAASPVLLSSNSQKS
How it was run: as §1

Chain of SPIB (Q01892 whole entry): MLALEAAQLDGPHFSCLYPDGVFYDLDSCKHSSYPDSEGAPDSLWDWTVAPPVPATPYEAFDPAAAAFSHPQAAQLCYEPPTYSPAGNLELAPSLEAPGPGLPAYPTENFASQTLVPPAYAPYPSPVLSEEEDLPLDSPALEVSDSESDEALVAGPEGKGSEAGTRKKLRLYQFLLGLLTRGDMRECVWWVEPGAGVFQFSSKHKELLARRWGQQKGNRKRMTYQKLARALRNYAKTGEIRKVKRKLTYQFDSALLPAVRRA
Chain of ELF1 (P32519 whole entry): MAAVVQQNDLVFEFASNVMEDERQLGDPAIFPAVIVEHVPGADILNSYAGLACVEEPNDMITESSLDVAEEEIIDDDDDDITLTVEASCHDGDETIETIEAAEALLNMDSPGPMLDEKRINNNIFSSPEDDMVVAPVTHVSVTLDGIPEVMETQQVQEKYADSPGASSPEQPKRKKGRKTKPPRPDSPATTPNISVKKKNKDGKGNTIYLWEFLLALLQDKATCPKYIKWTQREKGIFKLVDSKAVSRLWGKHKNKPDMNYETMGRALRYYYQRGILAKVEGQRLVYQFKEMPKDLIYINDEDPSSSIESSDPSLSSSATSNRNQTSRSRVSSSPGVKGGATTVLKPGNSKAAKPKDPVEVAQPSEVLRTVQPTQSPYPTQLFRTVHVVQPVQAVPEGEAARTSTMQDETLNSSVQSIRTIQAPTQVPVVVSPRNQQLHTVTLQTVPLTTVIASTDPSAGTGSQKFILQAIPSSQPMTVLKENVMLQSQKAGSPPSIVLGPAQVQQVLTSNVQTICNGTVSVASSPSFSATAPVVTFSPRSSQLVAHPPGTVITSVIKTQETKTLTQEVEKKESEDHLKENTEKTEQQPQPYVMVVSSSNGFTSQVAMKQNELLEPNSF

| Sequence | binding signal [1] | binding signal [2] | binding signal [3] | binding signal [4] | binding signal [5] | binding signal [6] | binding signal [7] | binding signal [8] | binding signal [9] |
| --- | --- | --- | --- | --- | --- | --- | --- | --- | --- |
| CTCGCA | 1.34 fold enrichment (6-mer frequency, TF over GST control) | 1.25 fold enrichment (6-mer frequency, TF over GST control) | 1.29 fold enrichment (6-mer frequency, TF over GST control) | 1.29 fold enrichment (6-mer frequency, TF over GST control) | 1.27 fold enrichment (6-mer frequency, TF over GST control) | 1.3 fold enrichment (6-mer frequency, TF over GST control) | 1.27 fold enrichment (6-mer frequency, TF over GST control) | 1.22 fold enrichment (6-mer frequency, TF over GST control) | 1.17 fold enrichment (6-mer frequency, TF over GST control) |
| TTATCT | 1.37 fold enrichment (6-mer frequency, TF over GST control) | 1.2 fold enrichment (6-mer frequency, TF over GST control) | 1.41 fold enrichment (6-mer frequency, TF over GST control) | 1.15 fold enrichment (6-mer frequency, TF over GST control) | 1.31 fold enrichment (6-mer frequency, TF over GST control) | 1.3 fold enrichment (6-mer frequency, TF over GST control) | 1.31 fold enrichment (6-mer frequency, TF over GST control) | 1.34 fold enrichment (6-mer frequency, TF over GST control) | 1.36 fold enrichment (6-mer frequency, TF over GST control) |
| TCCGCC | 1.57 fold enrichment (6-mer frequency, TF over GST control) | 1.61 fold enrichment (6-mer frequency, TF over GST control) | 1.53 fold enrichment (6-mer frequency, TF over GST control) | 1.69 fold enrichment (6-mer frequency, TF over GST control) | 1.7 fold enrichment (6-mer frequency, TF over GST control) | 1.73 fold enrichment (6-mer frequency, TF over GST control) | 1.48 fold enrichment (6-mer frequency, TF over GST control) | 1.54 fold enrichment (6-mer frequency, TF over GST control) | 1.86 fold enrichment (6-mer frequency, TF over GST control) |
| TACATG | 1.24 fold enrichment (6-mer frequency, TF over GST control) | 1.09 fold enrichment (6-mer frequency, TF over GST control) | 1.14 fold enrichment (6-mer frequency, TF over GST control) | 1.2 fold enrichment (6-mer frequency, TF over GST control) | 1.27 fold enrichment (6-mer frequency, TF over GST control) | 1.18 fold enrichment (6-mer frequency, TF over GST control) | 1.26 fold enrichment (6-mer frequency, TF over GST control) | 1.16 fold enrichment (6-mer frequency, TF over GST control) | 1.3 fold enrichment (6-mer frequency, TF over GST control) |
| TATACG | 1.32 fold enrichment (6-mer frequency, TF over GST control) | 1.31 fold enrichment (6-mer frequency, TF over GST control) | 1.3 fold enrichment (6-mer frequency, TF over GST control) | 1.24 fold enrichment (6-mer frequency, TF over GST control) | 1.31 fold enrichment (6-mer frequency, TF over GST control) | 1.2 fold enrichment (6-mer frequency, TF over GST control) | 1.2 fold enrichment (6-mer frequency, TF over GST control) | 1.35 fold enrichment (6-mer frequency, TF over GST control) | 1.22 fold enrichment (6-mer frequency, TF over GST control) |
| CTGTTT | 1.48 fold enrichment (6-mer frequency, TF over GST control) | 1.36 fold enrichment (6-mer frequency, TF over GST control) | 1.41 fold enrichment (6-mer frequency, TF over GST control) | 1.4 fold enrichment (6-mer frequency, TF over GST control) | 1.4 fold enrichment (6-mer frequency, TF over GST control) | 1.34 fold enrichment (6-mer frequency, TF over GST control) | 1.6 fold enrichment (6-mer frequency, TF over GST control) | 1.43 fold enrichment (6-mer frequency, TF over GST control) | 1.34 fold enrichment (6-mer frequency, TF over GST control) |
| TCCCCC | 1.59 fold enrichment (6-mer frequency, TF over GST control) | 1.54 fold enrichment (6-mer frequency, TF over GST control) | 1.44 fold enrichment (6-mer frequency, TF over GST control) | 1.48 fold enrichment (6-mer frequency, TF over GST control) | 1.58 fold enrichment (6-mer frequency, TF over GST control) | 1.52 fold enrichment (6-mer frequency, TF over GST control) | 1.46 fold enrichment (6-mer frequency, TF over GST control) | 1.53 fold enrichment (6-mer frequency, TF over GST control) | 1.27 fold enrichment (6-mer frequency, TF over GST control) |
| ATTGCA | 1.17 fold enrichment (6-mer frequency, TF over GST control) | 1.31 fold enrichment (6-mer frequency, TF over GST control) | 1.19 fold enrichment (6-mer frequency, TF over GST control) | 1.21 fold enrichment (6-mer frequency, TF over GST control) | 1.17 fold enrichment (6-mer frequency, TF over GST control) | 1.14 fold enrichment (6-mer frequency, TF over GST control) | 1.19 fold enrichment (6-mer frequency, TF over GST control) | 1.17 fold enrichment (6-mer frequency, TF over GST control) | 1.24 fold enrichment (6-mer frequency, TF over GST control) |
